BAZ2B inh = inhibitors of human BAZ2B bromodomain | AlphaScreen BAZ2B-H3K14Ac peptide displacement | 360,000 tested, 4.4% active | Potency, µM (series often up to 114 µM), for the others: at the highest dose activity change, negative = inhibition, hits mostly inhibitors; further: on the % scale 0 is the no-effect control and ±100 the full control effect; nearly all actives have a fitted effect of over 60% in size
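AlphaScreen displacement of biotin-H3(5-23)K14Ac peptide (50 nM final) from BAZ2B (50 nM final) in PBS pH 7.4, 0.01% Tween-20; complex preformed 30 min RT, then compounds (top 110 uM) 30 min RT, beads 20 min dark.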
PLK1 PBD inh = PLK1 (human) polo-box domain binding inhibition. P53350. Plk1 PBD binding of FITC phosphopeptide, fluorescence polarization. Potency, µM, for the others: max response, negative = inhibition, hits mostly inhibitors. 360,000 tested, 2.8% active. AID 720504; further: series mostly up to about 57 µM; on the % scale 0 is the no-effect control and ±100 the full control effect; nearly all actives have a fitted effect of over 65% in size
12-LOX inh = ALOX12 (human) lipoxygenase inhibition | P18054 | purified 12hLO, xylenol orange hydroperoxide absorbance | Potency, µM (titrated, usually from 108 µM), for the others: at the highest dose activity change, negative = inhibition, hits mostly inhibitors | 580,000 tested, 1.1% active; further: on the % scale 0 is the no-effect control and ±100 the full control effect
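Purified human 12hLO (150 nM final) in 25 mM Hepes, 0.01% Triton X-100, pH 7.0 was preincubated 15 min at room temperature with compound. Then 40 uM arachidonic acid was added, 30 min. Hydroperoxide was read by Fe-XO absorbance ratio 573/405 nm.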
HP1b binding inh = inhibitors of HP1-beta chromodomain binding to methylated histone tails; P83916; AlphaScreen HP1-beta / biotin-H3K9me3 peptide binding; Potency, µM (highest dose often 114 µM), without a hit: top-dose activity change, negative = inhibition, actives largely listed as inhibitors; 390,000 tested, 0.56% active; further: nearly all actives have a fitted effect of over 70% in size
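AlphaScreen: HP1-beta (50 nM) preformed 30 min with biotin-H3(1-18)K9me3 peptide (50 nM) in PBS pH 7.4, 0.01% Tween-20. Compound added for 30 min at RT, then streptavidin donor/nickel chelate acceptor beads (10 ug/mL) for 30 min.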
JMJD2A Tudor = inhibitors of human JMJD2A Tudor domain; AlphaScreen JMJD2A-Tudor / H3K4me3 peptide binding; O75164; AID 504339; Potency, µM (series often up to 114 µM), without a hit: top-dose activity change, negative = inhibition, usual class: inhibitors; 390,000 tested, 4.4% active; further: on the % scale 0 is the no-effect control and ±100 the full control effect; nearly all actives have a fitted effect of over 50% in size
Target sequence (O75164 whole entry, looked up, the tested form may be a part): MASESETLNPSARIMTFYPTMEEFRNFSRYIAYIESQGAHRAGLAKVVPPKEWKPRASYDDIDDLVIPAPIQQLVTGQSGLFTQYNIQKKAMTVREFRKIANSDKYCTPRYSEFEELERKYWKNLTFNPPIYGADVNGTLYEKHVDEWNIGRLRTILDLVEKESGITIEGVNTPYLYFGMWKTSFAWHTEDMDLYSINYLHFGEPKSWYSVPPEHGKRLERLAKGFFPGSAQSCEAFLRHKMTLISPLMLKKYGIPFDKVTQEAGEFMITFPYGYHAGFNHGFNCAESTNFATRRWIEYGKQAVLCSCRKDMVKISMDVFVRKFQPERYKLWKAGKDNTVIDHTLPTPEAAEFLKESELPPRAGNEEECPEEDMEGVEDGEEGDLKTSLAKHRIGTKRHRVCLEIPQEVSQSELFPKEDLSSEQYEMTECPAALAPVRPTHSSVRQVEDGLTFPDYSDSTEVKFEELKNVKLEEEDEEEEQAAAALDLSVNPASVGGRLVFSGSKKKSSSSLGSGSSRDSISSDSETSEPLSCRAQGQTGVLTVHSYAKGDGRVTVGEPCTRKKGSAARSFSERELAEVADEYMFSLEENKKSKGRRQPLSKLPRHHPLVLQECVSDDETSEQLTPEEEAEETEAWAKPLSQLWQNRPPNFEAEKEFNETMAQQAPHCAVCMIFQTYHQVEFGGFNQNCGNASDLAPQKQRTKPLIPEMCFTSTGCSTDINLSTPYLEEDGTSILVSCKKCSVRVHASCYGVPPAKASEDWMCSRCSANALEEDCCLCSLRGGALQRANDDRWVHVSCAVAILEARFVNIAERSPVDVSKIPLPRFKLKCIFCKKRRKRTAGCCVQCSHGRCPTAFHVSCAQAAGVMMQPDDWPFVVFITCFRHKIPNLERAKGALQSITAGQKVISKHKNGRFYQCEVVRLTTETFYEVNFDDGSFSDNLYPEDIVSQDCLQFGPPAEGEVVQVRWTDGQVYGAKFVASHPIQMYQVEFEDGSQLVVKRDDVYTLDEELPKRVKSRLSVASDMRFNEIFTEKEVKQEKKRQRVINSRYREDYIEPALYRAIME
G9a block = inhibitors of human histone lysine methyltransferase G9a. Q96KQ7. G9a H3K9 monomethylation, AlphaScreen, 2 h. Potency, µM (doses to about 102 µM), without a hit: at the highest dose activity, negative = inhibition, usual class: inhibitors. 350,000 tested, 8.8% active. AID 504332; further: on the % scale 0 is the no-effect control and ±100 the full control effect; nearly all actives have a fitted effect of over 75% in size
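Chemiluminescent proximity detection of H3K9 monomethylation, read after 10 min bead incubation in the dark. Reaction: 20 nM G9a, 500 nM biotin-H3K9 peptide, 20 uM SAM cofactor, 2 h, room temperature, following 15 min enzyme-compound preincubation.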
Starred values were filed as active, the others as inactive; i = inactive; ? = inconclusive; · = not tested or not shown; [ ] = remark or other dose. A selection: hits, their analogues and other compounds. The true share with any hit is near 9%. The call rests on the fitted dose curve; in most records, active means well fitted curve in the direction sought with a large enough effect; inconclusive means small, poorly fitted or top-dose-only effect, or another doubt; inactive means no such curve, though single readings can be large; an effect the other way counts as inactive or inconclusive. Potency means the concentration at half of the fitted maximal effect.

SMILES | BAZ2B inh | PLK1 PBD inh | 12-LOX inh | HP1b binding inh | JMJD2A Tudor | G9a block
CCOC(=O)c1cc(C)[nH]c(=S)c1C#N | ? | 27µM* | ? | -14% | 6.3µM* | -1%[0.501 µM]
CSc1nc2ccccc2n1CC(=O)N1CCCCC1 | -7% | -6% | 41% | 23% | 6% | 1%
COc1ccc(NC(=O)c2c(C)oc3ccc(O)c(CN4CCCCCC4)c23)cc1 | -27% | · | -18% | 24% | ? | -10%[59 µM]
O=C(NC(=S)NNC(=O)c1cccs1)c1ccco1 | 79%[57.1 µM] | -5% | 0% | 33% | 2% | ?
CCC(=O)N1N=C(c2ccc(C)cc2)CC1c1ccco1 (stereo not drawn) | -25% | 1% | 22% | 21% | -11% | 45µM*
COc1ccc(C)cc1S(=O)(=O)Nc1cccc(-c2ccc(N3CCC(C)CC3)nn2)c1 | -2% | · | -18% | 15%[57 µM] | -9% | 7%[59 µM]
CN1CC(=O)N(C2CCNCC2)Cc2c(NC3CCCCC3O)ncnc21 (stereo not drawn) | · | · | 11µM* | · | · | ·
CCCn1c(SCC(=O)Nc2nnc(C)s2)nnc1-c1ccoc1C | 0% | 27µM* | ? | -12% | 50µM* | -13%[12.7 µM]
Nc1ccc(N2CCCCC2)c(S(=O)(=O)Nc2ccc(Cl)cc2)c1 | ? | -12% | -22% | -5% | ? | ?
CC(C)Oc1ccc(C(=O)/C=C2/C(=O)Nc3ccccc32)cc1 | ? | ? | ? | -4% | ? | 40µM*
CC1CN(C)C(C)C/C1=N/Oc1ccccc1[N+](=O)[O-] (stereo not drawn) | -32% | -11% | -15% | 4% | -28% | ?
Cc1ccc(N2C(=O)C3C4C=CC(C4)C3C2=O)cc1C (stereo not drawn) | 2% | 4% | 19% | 13% | -1% | 2%
O=C(NCCC1CCN(C(=O)Nc2ccccc2)CC1)c1ccccc1 | · | · | 12% | · | · | ·
Nc1cc(S(=O)(=O)Nc2ccccc2Cl)ccc1N1CCCCC1 | · | 2.4µM* | 28µM* | ? | ? | ·
O=C(/C=C/c1ccccc1)c1cc(Br)ccc(=O)c1O | 45µM* | 27µM* | ? | ? | 56µM* | 13µM*
O=C(N/N=C/c1c(O)ccc2ccccc12)c1ccc(Br)o1 | 56µM* | 2% | ? | -6% | ? | ?
Fc1ccccc1OCCCCN1CCCCC1 | ? | -6% | ? | -12% | 79µM* | 50µM*
Cc1cc(C)c(S(=O)(=O)Nc2cc(SCC(=O)O)c(O)c3ccccc23)cc1C | 40µM* | 1.5µM* | · | -95% | 22µM* | 2.2µM*
NS(=O)(=O)c1ccc(NNC(=O)c2ccc(F)cc2F)cc1 | 0% | -20% | 0% | 42% | -10% | 11µM*
CC1(C)CC(=O)C2=C(C1)OC(N)=C(C#N)C2c1ccc(-c2cc(Cl)ccc2Cl)o1 (stereo not drawn) | · | · | 11% | · | · | ·
CC1CC(C)CN(C(=O)CNC(=O)c2ccc3ccccc3c2)C1 (stereo not drawn) | -3% | 5% | 8% | 23% | 0% | 36%
COc1ccc(C(=S)Nc2ccc(C)cc2)cc1 | -4% | 21µM* | ? | ? | -25% | 10µM*
COc1ccc(Br)cc1/C=N/NS(=O)(=O)c1ccccc1 | · | ? | 2% | · | · | ·
CN1CCCN(C(=O)c2cccc(-c3ccc(C=C4C(=O)Nc5ccc(Cl)cc54)o3)c2)CC1 | · | · | -35%[57.4 µM] | · | · | ·
COc1cc(CN2CCC(CO)(CCOc3ccccc3)CC2)cc(OC)c1OC | 8% | 0% | 1% | 44% | 0% | 4%
SMILES | BAZ2B inh | PLK1 PBD inh | 12-LOX inh | HP1b binding inh | JMJD2A Tudor | G9a block
O=C(O)c1cccc(NC(=S)NC(=O)C(c2ccccc2)c2ccccc2)c1 | ? | -15% | 28µM* | 32% | -6% | -8%
COC(=O)c1ccccc1OCCCOc1ccc(C)cc1OC | -37% | · | · | · | · | -3%[59 µM]
O=S(=O)(NCCS(=O)(=O)N1CCN(c2ccc(F)cc2)CC1)c1ccccc1 | · | -5% | 1% | · | · | ·
CC(=O)Nc1ccc(NC(=O)C(c2ccccc2)N2Cc3ccccc3C2=O)cc1 (stereo not drawn) | 2% | · | ? | 22% | -6% | -31%[59 µM]
Cc1nn(CC#N)c(=O)n1-c1ccc(F)cc1 | 4% | -7% | -5% | 17% | -9% | 39%[12.7 µM]
O=C(O)CCC(=O)NCCn1c(-c2ccccc2)csc1=Nc1ccccc1 | ? | -1% | -4% | 1% | -16% | ?
Cn1cc(C(=O)c2ccc(Cl)cc2)cc1-c1nc2ccccc2n1C | ? | -9% | -24% | -16% | 56µM* | ·
Cc1ccccc1C(=O)OCC1CCC[N+]2(C)CCCCC12 (stereo not drawn) | · | · | 28µM* | · | · | ·
COC(=O)C1=C(C)NC(C)=C(C(=O)OC)C1c1ccc(-c2cccc(Cl)c2Cl)o1 | -2% | 0% | 0% | 34% | -11% | -18%[59 µM]
COc1ccc(NC(=O)Nc2ccc(N(C)C)cc2)cc1 | ? | -6% | 0% | ? | -35% | 3.5µM*
COc1ccc(C(=O)NC2CCCN(c3cc(-c4ccc(F)cc4)[nH]n3)C2)cc1 (stereo not drawn) | · | · | 14% | · | · | ·
COc1cccc(NC(=O)CSc2nnc(-c3ccco3)c(-c3ccco3)n2)c1 | 50µM* | 13µM* | -5% | ? | 45µM* | 2.8µM*
Cc1nc(OCC(C)C)c2sc3nc4c(cc3c2n1)COC(C)(C)C4 | -12% | -7% | 133% | 16% | -15% | ?
Cc1cccc(Nc2nc(N)nc(CN3CCN(c4ccc(F)cc4)CC3)n2)c1 | -91% | 2% | ? | -2% | 56µM* | 45µM*
CC(=O)NC(c1ccco1)c1ccc2cccnc2c1O (stereo not drawn) | 20µM* | -11% | · | 24% | 56µM* | -8%
C/C(=N\NS(=O)(=O)c1ccccc1)c1cccc(NC(=O)c2cccc(Cl)c2)c1 | -2% | -7% | -18% | 15% | -22% | ?
Cc1ccc(-n2nnc(C(=O)NC(C)c3ccccc3)c2C)cc1Cl (stereo not drawn) | · | · | -25% | · | · | ·
COc1ccc(CNS(=O)(=O)CCNC(=O)c2ccccc2)cc1 | 7% | -11% | 0% | 31% | -7% | -6%
Nc1nn(-c2ccccc2)c(N)c1N=Nc1ccccc1F | 35µM* | -8% | 9% | -33% | ? | ?
O=C(OCC(=O)N(C1CCCCC1)C1CCCCC1)c1ccncc1 | -10% | 21µM* | 0% | -1% | ? | -3%[2.33 µM]
Cn1nnnc1N=N/C(=N/Nc1ccccc1)c1ccccc1 | 1.3µM* | 1% | 273% | 28µM* | 1.6µM* | ·
COc1ccc(C(=O)N[C@H]2C[C@@H](c3nc(-c4ccc(Cl)cc4)no3)N(C)C2)cc1 | · | · | -19%[176 µM] | · | · | ·

Screening data deposited in PubChem by National Center for Advancing Translational Sciences (NCATS).
